From the supplement of paper PMC8975748
Where a name gives a salt, the structure may show the parent alone.

The compounds below were run on Saccharomyces cerevisiae BY4741 SeMeCo community (assay: z-score of subpopulation abundance vs DMSO median, subpopulation auxotrophic for HLU; higher = larger share of this subpopulation than in DMSO controls). Conditions: 10 µM; 24 h; SM minimal medium; subpopulation (auxotrophy): HLU.
Method: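 Fluorescent four-plasmid SeMeCo (self-establishing metabolically cooperating S. cerevisiae BY4741 community; plasmids pH-mRuby2, pL-mWasabi, pU-eCFP, pM-TagRFP657) was grown 24 h in minimal SM medium with each Selleck FDA-approved drug at 10 µM in 384-well plates. Cells were fixed and imaged by high-content confocal microscopy. For each auxotrophic subpopulation (and the prototroph), a z-score gives the deviation from the DMSO vehicle-control population median.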

Question: Which “z-score of subpopulation abundance” value does the source give for CC[C@H]1CN2CC[C@]3(C(=O)Nc4ccccc43)[C@@H]2C[C@@H]1/C(=C\OC)C(=O)OC [Rhynchophylline] here?
Answer: 0.21

Question: Which “z-score of subpopulation abundance” value does the source give for COc1ccc(C(CN(C)C)C2(O)CCCCC2)cc1 (centres undefined) [Venlafaxine HCl] here?
Answer: -0.14

Question: With Cn1cc(C2=C(c3cn(C4CCN(Cc5ccccn5)CC4)c4ccccc34)C(=O)NC2=O)c2ccccc21 as the compound, how does the “z-score of subpopulation abundance” value read?
Answer: 0.26

Question: For COc1ccc2c3c([nH]c2c1)C(C)=NCC3 [Harmaline], which “z-score of subpopulation abundance” value is on record?
Answer: -4.09

Question: Which “z-score of subpopulation abundance” value does the source give for COc1ccc(C(CN(C)C)C2(O)CCCCC2)cc1 (centres undefined) [Venlafaxine] here?
Answer: -0.41

Question: With C=CCN1C[C@H](C(=O)N(CCCN(C)C)C(=O)NCC)C[C@@H]2c3cccc4[nH]cc(c34)C[C@H]21 [Cabergoline] as the compound, how does the “z-score of subpopulation abundance” value read?
Answer: -0.08

Question: CC[C@@H](C(N)=O)N1CCCC1=O [Levetiracetam] was tested. Which “z-score of subpopulation abundance” value did it give?
Answer: -0.28

Question: Which “z-score of subpopulation abundance” value does the source give for CC(C)(O)C(Cl)(Cl)Cl [Chlorobutanol] here?
Answer: 0.97

Question: For CCCCCCCCCCCCCCCC[n+]1ccccc1 [Cetylpyridinium Chloride], which “z-score of subpopulation abundance” value is on record?
Answer: 9.76

Question: For CN(C)[C@@H]1C(=O)C(C(N)=O)=C(O)[C@@]2(O)C(=O)C3=C(O)c4c(O)cccc4[C@@](C)(O)[C@H]3[C@H](O)[C@@H]12 [Oxytetracycline Dihydrate], which “z-score of subpopulation abundance” value is on record?
Answer: 0.15

Question: Which “z-score of subpopulation abundance” value does the source give for CN1c2ccccc2C(NCCCCCCC(=O)O)c2ccc(Cl)cc2S1(=O)=O (centres undefined) [Tianeptine sodium] here?
Answer: -0.23

Question: CC(C)=CCOc1c2occc2cc2ccc(=O)oc12 [Imperatorin] was tested. Which “z-score of subpopulation abundance” value did it give?
Answer: 0.14

Question: CCN1CC2(OC(=O)c3ccccc3NC(C)=O)CCC(OC)C34C1C(CC23)C1(O)CC(OC)C2CC4C1(O)C2OC (centres undefined) [Lappaconitine] was tested. Which “z-score of subpopulation abundance” value did it give?
Answer: -0.47

Question: For C=CN1CCCC1=O.II [Povidone iodine], which “z-score of subpopulation abundance” value is on record?
Answer: 2.59

Question: C[CH2][Hg][S]c1ccccc1C(=O)[O-].[Na+] [Thimerosal] was tested. Which “z-score of subpopulation abundance” value did it give?
Answer: 15.9

Question: With CN[C@@H]1[C@@H](O)[C@@H](O[C@@H]2[C@@H](O)[C@H](O[C@H]3O[C@H](CN)CC[C@H]3N)[C@@H](N)C[C@H]2N)OC[C@]1(C)O.CN[C@@H]1[C@@H](O)[C@@H](O[C@@H]2[C@@H](O)[C@H](O[C@H]3O[C@H]([C@@H](C)N)CC[C@H]3N)[C@@H](N)C[C@H]2N)OC[C@]1(C)O.CN[C@@H]1[C@@H](O)[C@@H](O[C@@H]2[C@@H](O)[C@H](O[C@H]3O[C@H]([C@@H](C)NC)CC[C@H]3N)[C@@H](N)C[C@H]2N)OC[C@]1(C)O [Gentamicin Sulfate] as the compound, how does the “z-score of subpopulation abundance” value read?
Answer: -0.42

Question: With COc1ccc2c(c1)[C@]13CCCC[C@@H]1[C@H](C2)N(C)CC3 [Dextromethorphan hydrobromide hydrate] as the compound, how does the “z-score of subpopulation abundance” value read?
Answer: -0.08

Question: For NC(=O)CN1CCCC1=O [Piracetam], which “z-score of subpopulation abundance” value is on record?
Answer: 1.5

Question: For CCOC(=O)Nc1ccc(NCc2ccc(F)cc2)cc1N [Retigabine], which “z-score of subpopulation abundance” value is on record?
Answer: 0.77

Question: How did the “z-score of subpopulation abundance” value turn out when CC1(C)SC2C(N)C(=O)N2C1C(=O)O (centres undefined) [6-Aminopenicillanic acid] was run?
Answer: -0.15

Question: For CNC1CC(N)C(O)C(OC2OC(CO)C(O)C3OC4(OC(C(N)CO)C(O)C(O)C4O)OC23)C1O (centres undefined) [Hygromycin B], which “z-score of subpopulation abundance” value is on record?
Answer: -0.44

Question: For CCC1=C[C@H]2CN3CCc4c([nH]c5ccccc45)[C@](C(=O)OC)(C2)[C@H]13 [Catharanthine], which “z-score of subpopulation abundance” value is on record?
Answer: -0.62

Question: CN(C)[C@@H]1C(=O)C(C(N)=O)=C(O)[C@@]2(O)C(=O)C3=C(O)c4c(O)ccc(Cl)c4[C@@](C)(O)[C@H]3C[C@@H]12 [Chlortetracycline HCl] was tested. Which “z-score of subpopulation abundance” value did it give?
Answer: -0.5

Question: With C=C(C)[C@H]1Cc2c(ccc3c2O[C@@H]2COc4cc(OC)c(OC)cc4[C@@H]2C3=O)O1 [Rotenone (Barbasco)] as the compound, how does the “z-score of subpopulation abundance” value read?
Answer: 1.77

Question: Cc1cc(C(C#N)c2ccc(Cl)cc2)c(Cl)cc1NC(=O)c1cc(I)cc(I)c1O (centres undefined) [Closantel] was tested. Which “z-score of subpopulation abundance” value did it give?
Answer: 0.79

Question: With COC(=O)C1=CCCN(C)C1 [Arecoline HBr] as the compound, how does the “z-score of subpopulation abundance” value read?
Answer: 0.06

Question: With CC(=O)OCC1=C(C(=O)O)N2C(=O)C(N)C2SC1 (centres undefined) [7-Aminocephalosporanic acid] as the compound, how does the “z-score of subpopulation abundance” value read?
Answer: -0.25

Question: How did the “z-score of subpopulation abundance” value turn out when CN(C)C(=O)Oc1ccc[n+](C)c1 [Pyridostigmine Bromide] was run?
Answer: -0.68

Question: Which “z-score of subpopulation abundance” value does the source give for C[C@@H]1CC[C@H]2[C@@H](C)C(=O)O[C@@H]3O[C@@]4(C)CC[C@@H]1[C@]32OO4 [Artemisinin] here?
Answer: -0.05

Question: With CN(C)[C@@H]1C(=O)C(C(N)=O)=C(O)[C@@]2(O)C(=O)C3=C(O)c4c(O)cccc4[C@@](C)(O)[C@H]3[C@H](O)[C@@H]12 [Oxytetracycline (Terramycin)] as the compound, how does the “z-score of subpopulation abundance” value read?
Answer: 0.16

Question: N[C@@H]1C[C@H]1c1ccccc1 [Tranylcypromine (2-PCPA) HCl] was tested. Which “z-score of subpopulation abundance” value did it give?
Answer: 0.05

Question: CN[C@@H]1[C@@H](O)[C@@H](O[C@@H]2[C@@H](O)[C@H](O[C@H]3O[C@H]([C@@H](C)O)[C@@H](O)[C@H](O)[C@H]3N)[C@@H](N)C[C@H]2N)OC[C@]1(C)O [Geneticin (G418 Sulfate)] was tested. Which “z-score of subpopulation abundance” value did it give?
Answer: 0.77

Question: Which “z-score of subpopulation abundance” value does the source give for O=c1cccc2n1C[C@@H]1CNC[C@H]2C1 [Cytisine] here?
Answer: -0.22

Question: Cc1cc(O)ccc1Cl [Chlorocresol] was tested. Which “z-score of subpopulation abundance” value did it give?
Answer: -0.87
